# Most compounds without a hit are left out; they make up all but 19% or so of the library.
# Chronic BCR inh = qHTS Assay to Find Inhibitors of Chronic Active B-Cell Receptor Signaling; 0.05% of 340,000 active; ABC-DLBCL IkBa-CBG/CBR reporter, luminescence ratio, 4 h; AID 493014, 2011; Potency, µM (highest dose often 46.1 µM), usual class: inhibitors; active = well fitted inhibition curve with a large enough effect in the signal ratio, with a control signal flat, not every such curve was filed as active; inconclusive = small, poorly fitted or top-dose-only effect, or effect the other way, or a change in a side signal; the % refers to the signal ratio
#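 Doxycycline induced both beetle luciferases in TMD8 lymphoma cells; IKK-driven degradation limits the IkappaBalpha-fused green signal, while red luminescence normalises for cell number and nonspecific effects. Compounds tested up to 46 uM, 4 hrs.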
# SW480 rereplic = A quantitative high throughput screen for small molecules that induce DNA re-replication in SW480 colon adenocarcinoma cells; SW480 DNA re-replication, Hoechst DNA content imaging, 48 h; Potency, µM (top dose mostly 46.1 µM), hits mostly activators; 1.8% of 340,000 active; AID 624297, 2012; note: nearly all actives have a fitted effect of over 55% in size
#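 250 cells/well; 23 nL cpd via pin tool; 48 hr, 37 C, 5% CO2; Hoechst 40 min; imager read of total nuclear intensity, ex 405/em 500-530 nm.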
# DT40 TDP1 no CPT = qHTS for Inhibitors of human tyrosyl-DNA phosphodiesterase 1 (TDP1): qHTS in cells in absence of CPT. DT40 Tdp1-/- hTDP1 cells, no CPT, ATP luminescence, 48 h. Potency, µM (series often up to 46.2 µM), most hits filed as inhibitors. 15% of 420,000 active. AID 686978, 2013; note: nearly all actives have a fitted effect of over 55% in size
#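 Chicken DT40 Tdp1-/- cells complemented with human TDP1, screened without camptothecin (DMSO vehicle only), 400 cells/well. Compounds pin-transferred, cells incubated at 37 °C for at least 48 hr. Growth read as ATP-dependent luminescence (CellTiter-Glo, 30 min at RT).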
# TDP1 cell CPT = qHTS for Inhibitors of human tyrosyl-DNA phosphodiesterase 1 (TDP1): qHTS in cells in presence of CPT | chicken DT40 Tdp1-/-;hTDP1 cells + 20 nM CPT, ATP luminescence, 48 h | Potency, µM (titrated, usually from 46.2 µM), hits mostly inhibitors | 12% of 420,000 active | AID 686979, 2013; note: nearly all actives have a fitted effect of over 55% in size
#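 Chicken DT40 Tdp1-/- cells complemented with human TDP1, 400 cells/well, exposed to compounds plus 20 nM camptothecin for at least 48 h at 37 C; viability read as ATP content by CellTiter-Glo luminescence.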
# IL1B secr inh = qHTS for Inhibitors of Inflammasome Signaling: IL-1-beta AlphaLISA Primary Screen; THP-1 LPS/ATP IL-1B secretion, AlphaLISA, 16 h; active compounds read low; activity change, % at 57.5 µM; 4.7% of 360,000 active; AID 743279, 2014; in the data active = activity change below about -50%; inconclusive = mostly about -30% to -49%
#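 THP-1 cells pretreated 1 hr with compounds (up to 57.5 uM final), then stimulated with LPS (250 ng/mL final) plus ATP (1.25 mM final); secreted IL-1B measured by AlphaLISA after 16 hr, decreased signal indicating inhibition.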
# MCF10A rereplic = A quantitative high throughput screen for small molecules that induce DNA re-replication in MCF 10a normal breast cells; MCF 10A DNA re-replication, Hoechst nuclear intensity, 48 h; Potency, µM (top dose mostly 46.1 µM), most hits filed as activators; 2.9% of 350,000 active; AID 624296, 2012; note: nearly all actives have a fitted effect of over 50% in size
# Hits are given with their value; – = inactive; ? = inconclusive; · = not tested or not shown; [ ] = another dose, or the depositor's remark. Unless noted, calls come from the whole dose curve; as a rule, active = well fitted curve in the direction sought with a large enough effect; inconclusive = small, poorly fitted or top-dose-only effect, or another doubt; inactive = no such curve, though single readings can be large; an effect the other way counts as inactive or inconclusive.
SMILES,Chronic BCR inh,SW480 rereplic,DT40 TDP1 no CPT,TDP1 cell CPT,IL1B secr inh,MCF10A rereplic
CC1=C(c2ccc(C)cc2)S(=O)(=O)NC1=NCCCN1CCN(c2ccc(F)cc2)CC1,·,·,15µM,15µM,·,·
O=C(COCc1cc(-c2ccco2)on1)Nc1cccc(O)c1,·,·,–,–,·,·
N#CCNc1ccc([N+](=O)[O-])cc1C#N,–,?,–,–,–,–
CCc1ccc(-c2cc(C(=O)N/N=C/c3c[nH]c4ccccc34)[nH]n2)cc1,?,6.51µM,6.51µM,16.4µM,-53.4,20.6µM
NCc1cc2c3c(c1)CCCN3CCC2,?,–,–,–,–,?
N#Cc1ccc(C(=O)NCc2ccc3c(c2)CCN3C(=O)c2ccc(F)cc2)cc1,–,·,23µM,?,·,·
Cc1ccc2[nH]c3c(N4CCN(Cc5ccc6c(c5)OCO6)CC4)ncnc3c2c1,–,·,·,·,·,·
O=C(COc1ccccc1Cl)Nc1ccc2[nH]c(=O)[nH]c2c1,–,–,–,–,–,–
O=C(Cc1ccc(Cl)cc1)Nc1ccncc1,–,–,9.2µM,12µM,–,–
COc1ccc2c(c1)c1c(c(=O)n(Cc3ccccc3)c(=O)n1CC(=O)Nc1ccc(C)cc1C)n2C,·,·,–,–,·,·
COc1ccc(NC(=O)N2CC[C@@]3(CCCN(C(=O)c4cccn4C)C3)C2)cc1,·,·,–,–,·,·
CCOC(=O)c1ccc(NC(=O)c2ccc3c(c2)C(=O)N(CC2CCCO2)C3=O)cc1 (centres undefined),–,–,18.4µM,?,–,–
COCCNC(=O)c1cc(Sc2ccc(F)cc2F)nc2ccccc12,–,·,–,–,·,·
CC(COc1ccccc1)NN (centres undefined),·,·,–,–,·,·
COc1ccc(C(=O)OC(C)C(=O)NCC2CCCCC2)cc1S(=O)(=O)N1CCOCC1 (centres undefined),?,–,–,–,–,–
O=S(=O)(c1ccc(Cl)c(NC(=S)N/N=C/c2ccc(O)cc2)c1)N1CCOCC1,?,18µM,4.6µM,4.1µM,–,?
CCCCNC(=O)CSc1nc2ccccc2nc1Cc1ccc(C)cc1,·,·,–,–,·,·
O=C(Cn1nc(-c2ccccc2)ccc1=O)NCc1ccc(F)cc1Cl,?,·,–,–,·,·
CN(C)S(=O)(=O)c1cccc(N=c2scc(-c3ccc4c(c3)NC(=O)CO4)n2CC2CCCO2)c1 (centres undefined),–,–,7.31µM,6.51µM,–,–
COc1ccc(/C=N/NC(=O)c2[nH]c3ccc(Br)cc3c2-c2ccccc2)cc1,?,1.16µM,0.92µM,0.82µM,–,0.206µM
CC1CC(C)CN(c2ncc3c(n2)CC(c2ccc(Cl)cc2)CC3=O)C1 (centres undefined),–,–,8.2µM,?,–,–
O=C(CN1CCN(C(=O)c2c(F)cccc2F)CC1)Nc1ccccc1C(F)(F)F,–,–,?,–,–,?
CN1CCN(Cc2nc3ccccc3c(=O)n2Cc2nc(-c3ccc4ccccc4c3)cs2)CC1,?,12µM,2.3µM,4.6µM,-95,?
CCCOc1ccc(S(=O)(=O)n2cc(F)c(=O)[nH]c2=O)cc1,–,–,?,?,–,–
O=C(CC1N=C2c3ccccc3N=C(SCc3ccccc3F)N2C1=O)NCCc1ccccc1 (centres undefined),?,·,20.6µM,20.6µM,·,·
O=C(CCN1C(=O)COc2ccccc21)NCCCN1CCN(c2ccccc2F)CC1,–,–,?,18.4µM,–,–
COc1ccc(CNC(=O)N2[C@H]3CC[C@@H]2C=C(c2ccc(F)cc2OCc2ccccc2)C3)cc1OC,·,·,7.31µM,8.2µM,–,·
CCCCOCCCNC(=O)C[C@@H]1C[C@@]2(C(=O)OCC)CCCC=C2N(Cc2ccco2)C1=O,·,·,?,–,–,·
COc1ccc(CN2CCN(CC(O)Cn3c4ccccc4c4ccccc43)CC2)cc1 (centres undefined),–,?,?,?,-57,?
